NPR2 activator: GC-B (human) receptor activation; P20594; HEK293-GC-B cells, CNP EC30, cGMP TR-FRET; 0% at EC30 CNP, 100% saturating CNP; activation, % at 10 µM; 370,000 tested, 0.11% active; AID 1920062;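 active = activation at 10 µM reaching about 35% in either raw or pattern-adjusted values, limit read from the data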
NPR1 activator: GC-A (human) enzyme activation; AID 1671463; P16066; HEK293 GC-A cells, cGMP TR-FRET, EC30 ANP; 0% at EC30 ANP, 100% saturating ANP; 370,000 tested, 0.14% active; activation, % at 10 µM; in the data active = activation above about 40%
Target sequence (P16066 whole entry, looked up): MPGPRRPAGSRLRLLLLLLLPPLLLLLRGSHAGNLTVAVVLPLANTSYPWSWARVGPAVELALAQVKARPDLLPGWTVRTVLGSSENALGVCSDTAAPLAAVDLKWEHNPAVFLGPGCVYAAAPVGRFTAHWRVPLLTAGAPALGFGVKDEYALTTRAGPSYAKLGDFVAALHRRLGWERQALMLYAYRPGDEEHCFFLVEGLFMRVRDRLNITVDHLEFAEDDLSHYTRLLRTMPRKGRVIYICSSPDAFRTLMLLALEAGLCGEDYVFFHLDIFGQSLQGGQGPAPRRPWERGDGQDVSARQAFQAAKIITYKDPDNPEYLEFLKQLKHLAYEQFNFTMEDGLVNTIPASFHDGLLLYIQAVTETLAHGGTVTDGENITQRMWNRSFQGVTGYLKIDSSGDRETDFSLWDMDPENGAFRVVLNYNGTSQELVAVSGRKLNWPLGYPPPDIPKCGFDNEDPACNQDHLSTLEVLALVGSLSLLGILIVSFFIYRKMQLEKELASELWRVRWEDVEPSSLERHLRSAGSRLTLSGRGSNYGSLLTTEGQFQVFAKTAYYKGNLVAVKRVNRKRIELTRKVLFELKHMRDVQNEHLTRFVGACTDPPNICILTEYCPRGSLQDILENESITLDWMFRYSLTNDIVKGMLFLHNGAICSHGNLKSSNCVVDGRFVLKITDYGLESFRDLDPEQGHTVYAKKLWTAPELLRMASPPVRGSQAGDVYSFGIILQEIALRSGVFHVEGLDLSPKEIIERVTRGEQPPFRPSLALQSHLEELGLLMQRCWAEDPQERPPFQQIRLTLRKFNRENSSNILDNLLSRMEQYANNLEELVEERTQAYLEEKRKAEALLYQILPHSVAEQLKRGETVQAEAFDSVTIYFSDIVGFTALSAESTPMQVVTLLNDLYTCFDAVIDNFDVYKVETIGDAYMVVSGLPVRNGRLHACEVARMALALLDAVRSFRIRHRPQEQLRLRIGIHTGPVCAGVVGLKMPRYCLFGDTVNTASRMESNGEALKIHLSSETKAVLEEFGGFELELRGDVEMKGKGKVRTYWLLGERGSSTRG
proKLK7 act: activates the human kallikrein-7 zymogen. P49862. 370,000 tested, 0.9% active. activation, % at 7 µM. purified proKLK7, EDANS-DABCYL substrate fluorescence; 100% is mature enzyme control, 0% vehicle;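 active = activation above the mean of all tested compounds plus 3 SD, computed per campaign excluding outliers beyond control limits, cut at about 13% in these data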
ADAM17 inh: ADAM17 inhibition, QFRET primary screen. 370,000 tested, 0.83% active. AID 720648. recombinant ADAM17, EDANS/DABCYL FRET peptide cleavage. inhibition, % at 6.95 µM;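 active = inhibition above the mean of compounds lying between control limits plus 3 SD, set per campaign, cut at about 8.5% in these data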
ADAM10 inh: inhibits human ADAM10; 370,000 tested, 0.62% active; recombinant ADAM10, EDANS/DABCYL FRET peptide cleavage, 3 h; inhibition, % at 7 µM;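 active = inhibition above a per-campaign cutoff equal to the mean of compounds falling between control-based bounds plus 3 SD, cut at about 20% in these data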
proKLK7 act conf: confirmation of human kallikrein-7 zymogen activators; shares compounds with proKLK7 act; purified proKLK7, EDANS-DABCYL substrate fluorescence; scaled: vehicle 0, mature enzyme 100; activation, % at 7 µM; 3,200 tested, 68% active; AID 686949;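 active = activation, as change over the incubation, above the mean of all tested compounds plus 3 SD, cut at about 13% in these data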
EDANS-DABCYL int: fluorescence interference counter-screen for KLK7 activators; shares compounds with proKLK7 act; activation, % at 7 µM; 3,200 tested, 80% active; EDANS-DABCYL substrate fluorescence interference, no enzyme, 4 h; solvent 0%, active enzyme control 100%;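 active = activation above the all-compound mean plus 3 SD, ignoring values outside control-based bounds, cut at about 4.8% in these data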;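 also: value is the 4 h activation minus the activation read at time zero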
EDANS interf: counter-screen for kallikrein-7 activators: EDANS-DABCYL interference, dose response; EC50, µM; shares compounds with proKLK7 act; 250 tested, 20% active; EDANS-DABCYL peptide fluorescence interference, no enzyme;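 active = compounds that raise the fluorescence signal in this interference counterscreen, with EC50 at or below 10 µM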;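 also: intact quenched peptide substrate alone read at 355 nm excitation and 520 nm emission; signal is fluorescence gain from T0 to T4 after four hours at room temperature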
Large screens that a line does not name were inactive (follow-up assays come after a bar, where shown); ! = a repeat was not active. Rows were chosen to be rich in hits. Some 2.2% of all compounds tested hit in one or more screens of this group.

CCOC(=O)c1sc(NC(=O)c2ccccc2)cc1C	proKLK7 act 16.4 | proKLK7 act conf inactive | EDANS-DABCYL int inactive
CC(C)CC1C(=O)N(Cc2cn(CCC3OCCO3)nn2)CCS(=O)(=O)N1Cc1ccc(-c2cccc(CO)c2)cc1 (configuration not stated)	none
Cc1ccc(C(=O)N(C)[C@H]2C[C@H]3c4[nH]c5c(-c6ccc7c(c6)OCO7)cccc5c4CCN3C[C@H]2[C@H](C)O)cc1	none
CCOC(=O)c1c(-c2ccccc2)oc2ccc(OC(C)C(=O)O)cc12 (configuration not stated)	proKLK7 act 36 | proKLK7 act conf inactive | EDANS-DABCYL int inactive
Cc1cccc(-n2c(O)c(C=Nc3ccc(O)cc3)c3ccccc3c2=O)n1	proKLK7 act 18 | proKLK7 act conf 23 | EDANS-DABCYL int 23
Cc1cccn2c(=O)c3cc(C(=O)NCCCn4ccnc4)n(C)c3nc12	none
Nc1c(-c2ccccc2)nc(Cl)nc1-c1ccccc1	proKLK7 act 42 | proKLK7 act conf 78 | EDANS-DABCYL int 78
CCCCn1c(N)c(N(CCOC)C(=O)COC(=O)c2ccccc2NCCO)c(=O)[nH]c1=O	proKLK7 act 36 | proKLK7 act conf 19 | EDANS-DABCYL int 22
CNc1cnc(-c2cccc(C(=O)N3CCOCC3)c2)cn1	proKLK7 act 14.2 | proKLK7 act conf 14.9 | EDANS-DABCYL int 20.1
COc1cc(C2Nc3ccccc3C(=O)N2c2ccccc2OC)ccc1O (configuration not stated)	proKLK7 act 13 | proKLK7 act conf 15 | EDANS-DABCYL int 17
O=C(N[C@@H]1C[C@@H]2O[C@@H](CO)CC[C@@H]2O[C@@H]1CCc1ccc(-c2cccnc2)cc1)c1cccc(F)c1	none
COc1ccc(C2Nc3ccccc3C(=O)N2Cc2ccco2)cc1CN1C(=O)c2ccccc2C1=O (configuration not stated)	proKLK7 act 29.6! | proKLK7 act conf inactive | EDANS-DABCYL int 5.8
Cc1cccc(-c2cccc3c4c([nH]c23)[C@@H]2C[C@H](N(C)C(=O)C3CCCCC3)[C@H]([C@H](C)O)CN2CC4)c1	none
C[C@H](O)[C@@H]1C(=O)N2CCc3c([nH]c4ccccc34)[C@@H]2C[C@@H]1N(C)C(=O)c1cc(Cl)cc(Cl)c1	proKLK7 act 46.9 | proKLK7 act conf 15.3 | EDANS-DABCYL int 12.4 | EDANS interf inactive
CCc1cc2c(CN3CCN(Cc4ccccc4)CC3)cc(=O)oc2cc1O	proKLK7 act 62.0 | proKLK7 act conf 21.1 | EDANS-DABCYL int inactive | EDANS interf inactive
CCOC(CCNC(=O)c1cc(-c2cccs2)nc2ccccc12)OCC	proKLK7 act 32 | proKLK7 act conf inactive | EDANS-DABCYL int 9.8
C[C@H](CO)N1C[C@H](C)[C@H](CN(C)S(C)(=O)=O)OCc2ccccc2-c2c(n(C)c3ccccc23)C1=O	none
O=C(COC(=O)c1ccccc1NCCO)NCCc1ccccc1	proKLK7 act 19 | proKLK7 act conf 16 | EDANS-DABCYL int 22
CCOC(=O)Nc1ccc2c(c1)[C@@]1(CC(=O)N(CC(C)C)C1c1ccccc1)C(=O)N2C (some centres not stated)	none
COc1ccc(C)cc1S(=O)(=O)Nc1cccc(-c2cn3cccnc3n2)c1	proKLK7 act 18.0 | proKLK7 act conf inactive | EDANS-DABCYL int inactive
Cc1c(-c2ccccc2)c(=O)oc2cc(O)ccc12	proKLK7 act 25.2 | proKLK7 act conf 64.7 | EDANS-DABCYL int 69.0
COc1ccc(OC)c(S(=O)(=O)n2c(CN3CCOCC3)nc3ccccc32)c1	none
CCOC(=O)NN1C(=O)c2ccccc2NC1c1ccccc1 (configuration not stated)	proKLK7 act 20 | proKLK7 act conf 21 | EDANS-DABCYL int 24
CC(C)(C)c1ccc(S(=O)(=O)Nc2ccc(C(=O)N3CCCC3)cc2)cc1	none
Cc1ccc(S(=O)(=O)Nc2ccc3c4c(cccc24)CC3)c(C)c1	none
CCN(CC)C(=O)[C@H]1C[C@H](CC(=O)NCc2ccco2)C(=O)N2CCc3c([nH]c4cc(-c5ccco5)ccc34)[C@]12C	proKLK7 act 112 | proKLK7 act conf 44 | EDANS-DABCYL int 51
O=C(c1ccccc1)N1CC[C@H]2[C@H](CCCN2Cc2ccccc2)C1	none
COc1ccc2oc(-c3ccccc3)c(C(N)=O)c2c1	proKLK7 act 13 | proKLK7 act conf inactive | EDANS-DABCYL int 18
Cc1cc2c(cc1C)N(C(=O)CSc1nncn1C)C(C)(C)c1ssc(=S)c1-2	none
COCCNC(=O)c1cc2c(=O)n3cccc(C)c3nc2n1C	none
COc1cc2c(cc1OC)C(c1c(-c3c(Cl)cccc3Cl)noc1C)=NCC2	none
O=C(CCc1ccccc1)N[C@H]1[C@@H](OC(=O)c2ccc([N+](=O)[O-])cc2)CCC[C@]12C(=O)N(Cc1ccccc1)c1ccccc12	none
CC(=O)N=c1c(C#N)cc2c(=O)n3ccccc3nc2n1Cc1ccccc1	none
CCOC(=O)c1cnn2c(C(F)(F)F)cc(-c3cn(C)nc3C)nc12	proKLK7 act 19.7 | proKLK7 act conf 40.6 | EDANS-DABCYL int 24.6 | EDANS interf inactive
COC(=O)C1CN(C2CCCC2)CCS(=O)(=O)N1Cc1cn(Cc2ccccc2)nn1 (configuration not stated)	none
OCc1ccccc1-c1cnc2cccnn12	proKLK7 act 82 | proKLK7 act conf 66 | EDANS-DABCYL int 79
COc1ccc2oc(=O)c(C(=O)N3CCN(C(=O)c4ccco4)CC3)cc2c1	proKLK7 act 26.2 | proKLK7 act conf 27.3 | EDANS-DABCYL int 29.5
COCCCn1c(C(=O)NCCN2CCOCC2)cc2c(=O)n3cccc(C)c3nc21	proKLK7 act 15 | proKLK7 act conf 38 | EDANS-DABCYL int 28 | EDANS interf inactive
COc1ccc(S(=O)(=O)N2CCOCC2)cc1OC	none
O=C(NCCO)c1ccc(-c2cnc3cccnn23)cc1	proKLK7 act 48 | proKLK7 act conf 63 | EDANS-DABCYL int 78
NC(=S)c1cc2ccc(O)cc2oc1=O	proKLK7 act 23.8 | proKLK7 act conf 70.2 | EDANS-DABCYL int 73.2
CCOC(=O)[C@]12CCCCC/C=C\1N(CCc1ccc(Cl)cc1)C(=O)[C@H]2CC(=O)NCc1cccc(C(F)(F)F)c1	none
COc1ccc(-c2cc(C(=O)N(C)CC(=O)Nc3ccccc3Br)c3ccccc3n2)cc1OC	none
O=C(CCl)N1CCN2C(=O)c3ccccc3C12c1ccc(Cl)cc1 (configuration not stated)	none

Source: PubChem
